This is a sample that favours compounds with a hit; in the whole collection about 2.3% have one here.
S2 tox: viability counter-screen for ATXN expression inhibitors. S2 cells (HEK-293 line with an ATXN2-luciferase reporter) viability, CellTiter-Fluor protease fluorescence, 24 h. Potency, µM (doses to about 56.7 µM), usual class: cytotoxic. 400,000 tested, 0.49% active; note: nearly all actives have a fitted effect of over 40% in size
HepG2 tox: counter-screen for TGF-b inhibitors: cytotoxicity in HepG2 cells; HepG2 CAGA-GFP viability, ATP luminescence, 18 h; Potency, µM (titrated, usually from 46.1 µM), for the others: at the highest dose activity change, negative = cytotoxicity, hits mostly cytotoxic; 410,000 tested, 0.76% active; AID 588856
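CellTiter-Glo luminescence gave cytotoxicity after 18 hours at 37 degrees C. The cells were HepG2 CAGA-GFP in 1% FBS DMEM, stimulated with 500 pg/mL TGF-beta after compound addition. %Activity was normalised to no-cell wells (complete cell-killing) and DMSO (no toxicity), and curves were fitted and classified.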
TGFb inhibitor: blocks TGF-b signaling | Potency, µM (series often up to 46.1 µM), without a hit: at the highest dose activity, negative = inhibition, most hits filed as inhibitors | 410,000 tested, 1.2% active | HepG2 CAGA-GFP TGF-b/SMAD3 reporter, GFP fluorescence, 18 h; TGF-beta stimulated, 500 pg/mL final; note: % is set by controls: 0 for no effect and ±100 for the full control effect; nearly all actives have a fitted effect of over 65% in size
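HEPG2 CAGA-GFP cells (1000/well, DMEM with 1% FBS) were pre-incubated 2 h at 37 degrees C, given compound by pin tool, then stimulated with TGF-beta at 500 pg/mL final for 18 h before per-cell GFP fluorescence imaging.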
ATXN2 expr inh: inhibitors of ATXN2 expression. HEK-293 ATXN2-luciferase reporter, luminescence, 24 h. Potency, µM (highest dose often 57 µM), for the others: at the highest dose activity change, negative = inhibition, actives largely listed as inhibitors. 360,000 tested, 0.72% active. AID 1745845; note: % is set by controls: 0 for no effect and ±100 for the full control effect; nearly all actives have a fitted effect of over 55% in size
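qHTS (up to 57 uM final) was run with 24 h compound exposure of reporter cells at 37 °C. Each well was multiplexed: SteadyGlo luminescence measured ATXN2-luciferase expression after a fluorogenic Gly-Phe-AFC viability readout (25 uM final).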
Numbers without * were called inactive; i = inactive; ? = inconclusive; nt = not tested or not shown; ! = not active in a repeat. Calls come from the whole dose curve; as a rule, active = well fitted curve in the direction sought with a large enough effect; inconclusive = small, poorly fitted or top-dose-only effect, or another doubt; inactive = no such curve, though single readings can be large; an effect the other way counts as inactive or inconclusive. Potency is the fitted concentration of half-maximal effect.

SMILES	S2 tox	HepG2 tox	TGFb inhibitor	ATXN2 expr inh
CN1CCN(C2CCN(c3ccc(Nc4nnc(Cl)c(Nc5ccccc5S(C)(=O)=O)n4)c(OC(CF)CF)c3)CC2)CC1	i	-45%	21%	?
CCOC(=O)c1cnc(Nc2nc3ccccc3o2)nc1C	i	-41%	0%	2.8µM*
Cc1ccc(S(=O)(=O)N/N=C\c2ccc([N+](=O)[O-])o2)cc1C	i	6%	-26%	-8%
O=C(CC(=O)c1cc(Cl)ccc1O)c1ccccc1	i	11µM*	?	?
FC(F)Sc1ccc(NC(=S)NC2CCCCC2)cc1	?	-49%	11µM*	?
COc1cc(OC)c(OC)cc1/C=C/c1nccc2ccccc12	nt	-17%	-20%	nt
O=C(Nc1ccc(F)cc1)C1CCCN(S(=O)(=O)c2cccc3cccnc23)C1 (stereo not drawn)	?	-6%	-1%	-21%
O=C(Nc1ccc(F)cc1)N1CCN(c2ccc3nnc(-c4ccc(F)cc4)n3n2)CC1	?	13%	-6%	?
CNC(=S)NN=C(C)CCCC(C)=NNC(=S)NC	?	-49%	4.5µM*	11µM*
O=C(O)c1cc(O)c2c(c1)[C@@H]([C@H]1c3cc(C(=O)O)cc(O)c3C(=O)c3c(O[C@@H]4O[C@H](CO)[C@@H](O)[C@H](O)[C@H]4O)cccc31)c1cccc(O[C@@H]3O[C@H](CO)[C@@H](O)[C@H](O)[C@H]3O)c1C2=O	i	-27%	14µM*	-2%
O=C(NCCC1CCCCN1S(=O)(=O)c1ccc(F)cc1)C(=O)NCc1cccnc1 (stereo not drawn)	i	-9%	-2%	-4%
CC(C)Cc1nc2cc(NS(=O)(=O)N(C)C)cc(C(=O)N3CCOCC3)c2n1C	i	nt	nt	nt
CO/N=C(/C(=O)N[C@@H]1C(=O)N2C(C(=O)[O-])=C(C[n+]3ccn4ncccc43)CS[C@H]12)c1nsc(N)n1	i	nt	nt	7%
CCOC(=O)c1cc2c(=Cc3ccc(N(C)C)cc3)c3ccccc3n2[n+]1C	nt	-39%	?	?
O=C1/C(=C\c2ccc(O)c(O)c2)SC(=S)N1Cc1ccccc1	28µM*	-75%	?	?
O=C(c1ccc([N+](=O)[O-])cc1)N1CCN(Cc2ccccc2)CC1	i	10%	-3%	3%
Cc1ccc(Cl)cc1N1CCN(C(=O)CCCn2c(=O)[nH]c3ccc(Br)cc3c2=O)CC1	?	-36%	11µM*	?
CCN(CC(=O)NC(C)(C)C)Cc1nc2c(Br)cc(Br)cc2c(=O)[nH]1	?	-14%	?	18µM*
Cn1ccnc1C(O)c1cc(C(C)(C)C)c(O)c(C(C)(C)C)c1 (stereo not drawn)	i	-81%	16µM*	-7%
COc1ccc(Cl)cc1NC(=O)CCS(=O)(=O)c1nc(-c2cccs2)cc(C(F)(F)F)n1	nt	-101%	?	nt
COc1ccccc1NCC(=O)N/N=C/c1c(O)ccc2ccccc12	i	-48%	-1%	2.5µM*
O=C(Nc1cccnc1)c1ccc(Cl)c(S(=O)(=O)N2CCc3ccccc32)c1	i	3.5µM*	-31%	-18%
Cc1cccc(CN2Cc3cccc4c3[C@H](C=CC4)CC2=O)c1	nt	1%	-10%	nt
CN(C)C(=O)CCc1ccc2c3c([nH]c2c1)[C@]1(C)[C@@H](C(=O)N2CCOCC2)C[C@H](CC(=O)NCC24CC5CC(CC(C5)C2)C4)C(=O)N1CC3	i	-5%	21%	9%
COC(=O)N1C(=O)[C@](c2ccccc2)(C(C)C)N1C(=O)OC	?	-38%	-49%	-1%
SMILES	S2 tox	HepG2 tox	TGFb inhibitor	ATXN2 expr inh
Cc1ccc(S(=O)(=O)Nc2ccc3c(c2)CC(=O)N([C@H](C)CO)C[C@@H](C)[C@H](CN(C)Cc2ccc(-c4ccccc4)cc2)O3)cc1	22µM*	-93%	11µM*	?
COc1cc(CNCCCCO)ccc1OCc1ccccc1F	i	-24%	9%	-4%
CCCCn1nnnc1C(c1cc2ccccc2o1)N1CCN(c2ccccc2F)CC1 (stereo not drawn)	i	nt	nt	6%
COc1ccc(-c2csc(N3CCN(c4cc(C)nc5ccccc45)CC3)n2)cc1OC	10µM*	11µM*	?	?
CCCN(CCC)CC(O)Cn1cc(/C=C/C(=O)c2ccccc2)c2ccccc21 (stereo not drawn)	?	13µM*	?	-8%
Cc1cc2c(c(-c3ccc(Cl)cc3)c1)OC(CNC(=O)CCC(=O)N(C)C)C2 (stereo not drawn)	i	nt	nt	nt
CCNc1nc(NCC)n2c(SC(C(=O)Nc3cc(Cl)cc(Cl)c3)c3ccccc3)nnc2n1 (stereo not drawn)	nt	-10%	-3%	25µM*
CCc1nc2c(OCc3ccc(Cl)cc3Cl)cccn2c1N(C)C(=O)C1CC1	18µM*	-30%	?	?
CC(C)Cc1ccc(S(=O)(=O)N2CCC(c3ccncc3)CC2)cc1	?	-65%	?	16µM*
Cc1ccc(N/C(N)=N/c2nc(C)cc(C)n2)cc1	i	-2%	0%	0%
NC(Cc1ccccc1)c1csc(Nc2ccc(C(=O)c3ccccc3)cc2)n1 (stereo not drawn)	?	-101%	?	?
CNC1=C(N(C(C)=O)c2ccc(Br)cc2)C(=O)c2ccccc2C1=O	nt	2.8µM*	3.5µM*	?
CCS(=O)(=O)c1ncc(Cl)c(C(=O)N(Cc2ccccc2)Cc2ccco2)n1	nt	5.6µM*	?	nt
CC(C)(C)[N+]([O-])=Cc1ccc(S(=O)(=O)O)cc1S(=O)(=O)O	nt	nt	nt	13%
C=COC(=O)NC1CCc2cc(OC)c(OC)c(OC)c2-c2ccc(SC)c(=O)cc21 (stereo not drawn)	?	-33%	?	-3%
CCCCCCCCCCCCCCCC[n+]1ccc(CC(O)c2c(C)[nH]c3ccccc23)c2ccccc21 (stereo not drawn)	nt	8.9µM*	?	nt
O=C(CSc1ncnc2c1oc1ccccc12)Nc1nc2ccccc2s1	?	13µM*	?	?
CCc1nc2c(OCc3ccc(Cl)cc3Cl)cccn2c1N(C)C(=O)CC(C)C	i	11µM*	?	?
C=CCn1c(CNc2ccccc2)nnc1SCC(=O)N/N=C/c1ccccc1O	i	-28%	?	18µM*
COc1ccc(-n2nnnc2S(=O)(=O)Cc2ccc(C(=O)O)cc2)cc1	?	-6%	-17%	?
CON=C(C(=O)N[C@@H]1C(=O)N2C(C(=O)O)=C(Cn3ccc(=N)n3CCO)CS[C@H]12)c1csc(N)n1	nt	nt	nt	2%
Cc1cc2[nH]c3c(c[n+](C)c4ccccc34)c2cc1C	nt	10µM*	?	?
CN(C)c1nc2c(N)ncnc2n1C1OC(CO)C(O)C1O (stereo not drawn)	i	18%	-1%	5%
